The list is not random: actives were taken first. Their share in the collection is about 7.3%.
FLuc counter = counter-screen for miR-21 project: firefly luciferase inhibitors or activators. P08659. purified FLuc, Km substrates, luminescence inhibition. Potency, µM (top dose mostly 57.5 µM), inactives show at the top dose activity change, negative = inhibition, hits mostly inhibitors. actives 6.9% (n = 360,000). AID 588342;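 further: plate controls were vehicle for no effect and reference inhibitor for full effect; nearly all actives have a fitted effect of over 55% in size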
Target sequence (P08659 whole entry, looked up): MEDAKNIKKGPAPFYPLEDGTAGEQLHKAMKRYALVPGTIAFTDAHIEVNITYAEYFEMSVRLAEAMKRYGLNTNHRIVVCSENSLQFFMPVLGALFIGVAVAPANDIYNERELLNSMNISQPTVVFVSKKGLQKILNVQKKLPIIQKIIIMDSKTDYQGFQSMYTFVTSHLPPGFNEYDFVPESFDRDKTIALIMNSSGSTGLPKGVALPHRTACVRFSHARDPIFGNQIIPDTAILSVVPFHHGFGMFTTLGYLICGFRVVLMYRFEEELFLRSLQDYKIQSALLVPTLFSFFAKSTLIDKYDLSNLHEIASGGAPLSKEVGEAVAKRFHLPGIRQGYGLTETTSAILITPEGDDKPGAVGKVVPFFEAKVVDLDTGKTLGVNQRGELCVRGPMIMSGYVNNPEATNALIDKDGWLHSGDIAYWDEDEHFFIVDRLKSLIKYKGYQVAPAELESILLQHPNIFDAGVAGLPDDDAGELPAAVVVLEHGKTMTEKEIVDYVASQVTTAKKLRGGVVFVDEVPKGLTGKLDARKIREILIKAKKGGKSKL
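Purified P. pyralis luciferase (10nM final) with 10uM D-luciferin and 10uM ATP (Km levels) in 50mM Tris acetate pH 7.5, 10mM Mg acetate, 0.01% Tween-20, 0.05% BSA; qHTS 6-point titration, ~60 µM downward; luminescence read.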
Luc counter = counter-screen: inhibitors of Kinase-Glo firefly luciferase; actives 0.28% (n = 200,000); Q27757; Potency, µM (top dose mostly 38.3 µM), for the others: at the highest dose activity change, negative = inhibition, hits mostly inhibitors; Kinase-Glo luciferase, ATP luminescence, 8 min; further: on the % scale 0 is the no-effect control and ±100 the full control effect; nearly all actives have a fitted effect of over 60% in size
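Recombinant Kinase-Glo luciferase, 10 uM ATP (linear range), luciferin; imidazole pH 7.2 / KCl / MgCl2 / Tween / BSA buffer; 8 min RT; luminescence.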
Rab9 promoter act = Rab9 promoter activation; Huh7 Rab9 promoter-luciferase reporter, luminescence, 24 h; Potency, µM (doses to about 9.22 µM), without a hit: at the top dose activation, negative = inhibition, most hits filed as activators; actives 2.8% (n = 320,000); further: % of control where 0% means no effect; nearly all actives have a fitted effect of over 60% in size
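Rab9 promoter-driven luciferase in stably transfected Huh7 cells; 1500 cells/well rested 2 h, exposed to compound in DMSO for 24 h at 37 °C, 5% CO2. Luminescence read 10 min after adding luciferase reagent at ambient temperature.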
SMN2 splice enh = enhancers of SMN2 splice variant expression | actives 2.8% (n = 210,000) | HEK293 SMN2-luciferase splicing reporter, luminescence, 30-36 h | Potency, µM (highest dose often 46.1 µM), without a hit: top-dose activity change, positive = activation, actives largely listed as activators; further: % of control where 0% means no effect; nearly all actives have a fitted effect of over 55% in size
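HEK293 cells carry an SMN2 […]–luciferase reporter in which exon 7 inclusion puts luciferase in frame. Cells were plated 10-12 h before compound addition, then incubated 30-36 h at 37C. ONE-Glo luminescence was read; sodium butyrate at 4.5 mM final served as control.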
NPC1 prom act = activators of NPC1 promoter. Huh7 NPC1 promoter luciferase reporter, 24 h. Potency, µM (titrated, usually from 9.22 µM), for inactives: at the highest dose activation, most hits filed as activators. actives 2.4% (n = 320,000). AID 485313; further: % of control where 0% means no effect; nearly all actives have a fitted effect of over 60% in size
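Stably transfected Huh7 (NPC1 promoter→luciferase), 1500 cells/well in Opti-MEM + 10% FBS, 2 h settle, then compound 24 h at 37 °C. Luminescence after 10 min with Amplite reagent.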
* = called active by the depositor; ? = inconclusive; / = no result shown; [ ] = remark or other dose. The call rests on the fitted dose curve; in most records, active means well fitted curve in the direction sought with a large enough effect; inconclusive means small, poorly fitted or top-dose-only effect, or another doubt; inactive means no such curve, though single readings can be large; an effect the other way counts as inactive or inconclusive. Potency means the concentration at half of the fitted maximal effect.

SMILES	FLuc counter	Luc counter	Rab9 promoter act	SMN2 splice enh	NPC1 prom act
Fc1ccc(/C=C\c2nccc3c2[nH]c2ccccc23)cc1	5.4µM*	-9%	18%	16%	20%
CCC1CCCCN1Cc1cn2c(-c3ccc(Br)cc3)nnc2s1 (stereo unspecified)	6%	/	/	/	/
CCC1(C)Cc2c(sc(NC(=S)NC(=O)c3ccccc3)c2C#N)CO1 (stereo unspecified)	6µM*	3%	28%	2%	18%
Cc1ccc(-c2nnc(SCCC(=O)N3CCOCC3)o2)cc1	19µM*	0%	26%	14%	21%
Cc1cc(C)c(S(=O)(=O)Nc2ccc(-c3cn4ccccc4n3)cc2)c(C)c1	?	3%	3%	11%	-2%
CCOC(=O)C(Cc1c[nH]c2ccccc12)NC(=O)c1ccco1 (stereo unspecified)	21µM*	-6%	-10%	-9%	1%
COc1cccc(C2=CC(c3cccc(OC)c3OC)n3nnnc3N2)c1 (stereo unspecified)	24µM*	1%	12%	?	-11%
CN=C1NN=C(c2cc(C)n(-c3c(C)n(C)n(-c4ccccc4)c3=O)c2C)CS1	-1%	-1%	-3%	-2%	0%
O=C(Cn1c(C(F)(F)F)nc2ccccc21)c1ccc(Br)cc1	0%	-4%	-5%	-29%	-1%
CCOc1ccc(CCNC(=O)c2nc(-c3cccc(F)c3)n3c2CCCCC3)cc1OCC	-8%	/	/	/	/
C/C(=N\NC(=O)c1n[nH]c2c1CCC2)c1ccco1	2.7µM*	/	0.5µM*	/	?
CNS(=O)(=O)c1ccc(NC(=O)c2ccccn2)cc1	15µM*	-10%	2.8µM*	20µM*	?
O=C(CCCN1C(=O)/C(=C/c2ccccc2Cl)SC1=S)NCCCN1CCOCC1	17µM*	/	-11%	/	-13%
CC(C)(C)NC(=O)c1sccc1C(=O)O	15µM*	1%	-1%	-14%	0%
Cc1cc(C)cc(-n2ccnc2SCC(=O)Nc2nnc(C)s2)c1	-13%	/	/	/	/
NC(=O)c1cc(Cc2ccccc2)sc1NC(=O)c1ccco1	9.5µM*	-3%	4.5µM*	16µM*	3.5µM*
COc1ccc(C(=O)c2c(O)cc(-c3ccc(OC)cc3)oc2=O)cc1	17µM*	3%	-3%	11%	-3%
COC(=O)c1cc2oc(C)cc2n1Cc1ccc(C)cc1	-1%	/	/	/	/
Cc1ccc(C(=O)c2cn(Cc3ccccc3F)c3cc4c(cc3c2=O)OCO4)cc1	-2%	/	/	4%	/
CCOC(=O)c1c(C)[nH]c(C)c1S(=O)(=O)N(C)CC(=O)Nc1cc(Cl)ccc1OC	-14%	/	/	/	/
CC(C)Oc1ccc(C(=O)NNC(=O)c2ccccc2C(=O)O)cc1	21µM*	3%	12%	3%	-1%
Cc1ccc(-c2cn3c(n2)sc2cc(C(=O)NCc4cccs4)ccc23)cc1	-14%	/	/	/	/
CCc1noc(C)c1C(=O)Nc1nc2ccc(S(C)(=O)=O)cc2s1	2.4µM*	/	4%	/	22%
COc1ccc(OC)c(NC(=O)CSc2nc3ccccc3c(=O)n2CCC(=O)NC2CCCCC2)c1	-1%	/	/	/	/
Cc1cc(NC(=O)/C=C/c2ccccc2Cl)no1	?	-1%	2.8µM*	?	2.8µM*
SMILES	FLuc counter	Luc counter	Rab9 promoter act	SMN2 splice enh	NPC1 prom act
CCOc1cc(/C=N/NC(N)=O)cc(Br)c1OCc1ccccc1	0%	2%	-1%	-5%	-5%
C[C@@H](N)/C(N)=N/O	/	-2%[7.66 µM]	/	-10%[9.22 µM]	/
COc1cccc(OCc2cc(C(=O)N3CCN(c4ccccc4OC)CC3)no2)c1	15µM*	/	?	/	?
O=C(Cn1c(=O)c2cccn2c2cccnc21)NCc1cccc(F)c1	1%	/	/	/	/
O=C(COc1ccc2c(c1)oc(=O)c1ccccc12)NCC1CCC(C(=O)O)CC1 (stereo unspecified)	?	/	-5%	/	-3%
O=C(Nc1ccc(NC(=O)c2ccccc2F)cn1)c1ccco1	1.9µM*	/	0.56µM*	/	0.32µM*
COC1=C(Nc2ccc(OC)cc2)C(=O)c2ccccc2C1=O	19µM*	-20%	?	?	28%
O=S(=O)(Nc1cccc(-c2ccc3nncn3n2)c1)c1ccc(Cl)s1	-15%	-3%	1%	8%	-4%
Cc1ccnc(NC(=O)c2cccc(NC(=O)COc3ccccc3)c2)c1	17µM*	-2%	4%	29%	-3%
CCN(CC)CCN(C(=O)c1ccco1)c1nc2c(C)cccc2s1	1%	/	/	/	/
COc1ccc(-c2csc3nc(-c4ccccc4)oc(=O)c23)cc1OC	-16%	-3%	-20%	-69%	-1%
COC(=O)/N=C(/Cc1ccc(OC)cc1)c1ccc(OC)cc1	0.76µM*	/	17%	/	18%
COCCNc1nc2c(c(=O)n(C)c(=O)n2C)n1Cc1c(F)cccc1Cl	0%	/	/	-12%	/
O=C(O)CSc1ncnc2sc(-c3ccccc3)cc12	13µM*	-3%	13%	2%	8%
Cc1cccc(CN2CCN(CC(=O)NCCc3ccc(Cl)cc3)C2=O)c1	-6%	/	/	-4%	/
Fc1ccc(NC2=NCCCCC2)cc1	0%	3%	-3%	10%	1%
Cc1ccc(C(=O)NCC(=O)OCC(=O)Nc2cc(S(=O)(=O)N3CCOCC3)ccc2C)cc1	?	/	-9%	/	-3%
CCn1c(CN2CCCCC2)nc2cc(NC(=O)COc3ccc([N+](=O)[O-])cc3)ccc21	-10%	/	/	/	/
O=c1c(NCc2cccs2)nccn1-c1ccc(F)cc1	-15%	/	/	/	/
COc1cc(OC)cc(-c2nnc(Nc3nc4c(F)cccc4s3)o2)c1	?	6%	5%	2%	6%
Cc1oc(-c2ccc(-c3ccccc3)cc2)nc1CN(CCO)C(C)C	11µM*	/	?	/	?
CS/C(N)=N/C(=S)Nc1cccc(Cl)c1	19µM*	/	?	/	?
Cc1csc(NC(=O)C2COc3ccccc3O2)n1 (stereo unspecified)	1.2µM*	-12%	0.45µM*	?	?
O=C(Nc1ccccc1C(F)(F)F)C1CCN(S(=O)(=O)Cc2ccccc2)CC1	-2%	/	/	/	/
O=c1cc(-c2ccccc2)oc2cccc(O)c12	/	3%	/	?	/
Cc1ccc(OCC(=O)NC(=S)Nc2ccc(S(=O)(=O)Nc3cc(C)on3)cc2)c(Br)c1	1.5µM*	/	-5%	/	0%
Cc1cc(C)cc(OCc2cc(=O)n3cc(C)sc3n2)c1	2%	/	/	-11%	/
CCCN1CCN(C(=O)c2cc3c(s2)-c2ccccc2OC3)CC1	7.6µM*	/	4µM*	/	?
CCOc1ccc(C(=O)CSc2nc3cc(C(=O)NC4CCCC4)ccc3c(=O)n2CC2CCCO2)cc1 (stereo unspecified)	-1%	/	/	/	/
Cc1cc(C(=O)Nc2ccccc2C(=O)O)oc1C	19µM*	/	8%	/	12%

Screening results deposited in PubChem by National Center for Advancing Translational Sciences (NCATS).
